Only a selection was taken, and hits are over-represented in it overall.
N370S GC: inhibitors or activators of N370S glucocerebrosidase for Gaucher disease | N370S GC spleen homogenate, 4MU-glucoside fluorescence | Potency, µM (series often up to 59.4 µM), without a hit: at the top dose activity change, negative = inhibition, actives largely listed as inhibitors | 330,000 compounds, 0.092% hits | P04062;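 also: potency is read from the fitted curve at half-maximal effect; 0% = full enzyme activity and -100% = no enzyme basal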
ClpP mod: qHTS Assay for Activators of ClpP | 340,000 compounds, 1.9% hits | purified B. subtilis ClpP, FRET peptide cleavage, 20 min | AID 651965, 2013 | Potency, µM (top dose mostly 57.5 µM), without a hit: at the top dose activity change, negative = active | ATP-dependent Clp protease proteolytic subunit (Bacillus subtilis (strain 168)), P80244; active = well fitted falling curve with a large enough effect; inconclusive = small, poorly fitted or top-dose-only effect; inactive = no such curve, though single readings can be large or run the other way; also: potency is read from the fitted curve at half-maximal effect; the source files actives as falling curves though it sought activators and does not explain the sign; nearly all actives have a fitted effect of over 65% in size
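Buffer: 100 mM Tris/HCl pH8, 100 mM KCl, 0.05% low protease BSA, 2.5% glycerol, 0.01% Tween-20. ClpP 10 microg/mL final; 20 min RT; delta FRET normalized to ADEP and DMSO controls.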
GRP78 ERSR act: induces the endoplasmic reticulum stress response in human glioma cells. 420,000 compounds, 0.02% hits. U87-MG GRP78 promoter luciferase reporter, 16 h. Potency, µM, inactives show at the top dose activation, actives largely listed as activators; also: potency is read from the fitted curve at half-maximal effect; series mostly up to about 76 µM; % of control where 0% means no effect; nearly all actives have a fitted effect of over 35% in size
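Stably transfected U87-MG glioma cells carrying a GRP78-based luciferase sensor; 16 h compound incubation. Luminescence end-point read 10 min after Bright-Glo addition at room temperature.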
a7 integrin act: activators of alpha7 integrin expression for muscular dystrophy. AID 624291. Potency, µM (top dose mostly 38.3 µM), for the others: at the top dose activation, usual class: activators. alpha7betagal myoblasts, beta-gal FDG fluorescence, 48 h. 350,000 compounds, 0.064% hits;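 also: potency is read from the fitted curve at half-maximal effect; 100% = response of the positive control SU9516; nearly all actives have a fitted effect of over 60% in size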
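Alpha7betagal+/- myoblasts (passage 13) were plated 16-24 hr, then exposed to compounds (1:260 dilution of DMSO stock) for 48 hours at 37C. After MPER lysis, β-galactosidase reporter activity was read as FDG fluorescence (ex 480/em 540) after 30 minutes.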
CBFb RUNX1 block: CBF-beta/RUNX1 interaction disruption; AlphaScreen CBFb-His/RUNX1-biotin binding, biochemical; Q01196+Q13951; 230,000 tested, under 10 active; Potency, µM (highest dose often 59.8 µM), for the others: top-dose activity, negative = inhibition, actives largely listed as inhibitors; also: % of control where 0% means no effect
Target sequence (Q01196 whole entry, looked up): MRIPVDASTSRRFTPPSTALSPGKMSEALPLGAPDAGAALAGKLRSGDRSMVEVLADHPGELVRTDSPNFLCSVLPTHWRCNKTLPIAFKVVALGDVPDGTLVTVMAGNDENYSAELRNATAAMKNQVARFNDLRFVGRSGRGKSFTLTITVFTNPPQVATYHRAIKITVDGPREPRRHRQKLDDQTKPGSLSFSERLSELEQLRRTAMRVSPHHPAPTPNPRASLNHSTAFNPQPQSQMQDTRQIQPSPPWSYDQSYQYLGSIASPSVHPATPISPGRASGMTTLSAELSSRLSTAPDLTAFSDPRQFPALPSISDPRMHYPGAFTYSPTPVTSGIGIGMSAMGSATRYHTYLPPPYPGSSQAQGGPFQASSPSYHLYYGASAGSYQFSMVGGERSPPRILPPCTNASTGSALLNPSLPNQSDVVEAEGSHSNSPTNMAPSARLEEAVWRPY
Target sequence (Q13951 whole entry, looked up): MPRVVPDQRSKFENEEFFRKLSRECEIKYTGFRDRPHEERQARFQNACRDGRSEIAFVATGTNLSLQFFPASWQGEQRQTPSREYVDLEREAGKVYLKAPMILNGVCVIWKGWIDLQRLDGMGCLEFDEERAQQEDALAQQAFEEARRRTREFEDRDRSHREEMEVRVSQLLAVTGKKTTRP
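Inhibition was taken as any reduction in AlphaScreen signal from the CBF-beta–RUNX1 pair (His and biotin tags, 30 nM each), measured after compound (15 min) and bead (90 min) incubations at room temperature.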
Apoferritin bind: binds horse apoferritin like a general anesthetic; Potency, µM (doses to about 77.5 µM), without a hit: at the top dose activity change, negative = displacement, most hits filed as inhibitors; apoferritin/1-aminoanthracene competitive binding, fluorescence; AID 485281; 350,000 compounds, 0.074% hits; also: potency is read from the fitted curve at half-maximal effect; % is scaled to controls: 0 for no effect and ±100 for the full control effect; nearly all actives have a fitted effect of over 20% in size
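Horse-spleen apoferritin (10 uM) was mixed with 50% saturated 1-aminoanthracene in PBS, exposed to compounds for 10 min at room temperature, and read for fluorescence (ex 380 nm, em 535 nm). Competitive displacement was fitted with a four-parameter Hill equation.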
ClpP validation: Bacillus subtilis ClpP inhibition, validated hit. shares compounds with ClpP mod. AID 743245. Potency, µM (series often up to 57.5 µM), for inactives: top-dose activity change, negative = inhibition, most hits filed as inhibitors. 470 compounds, 40% hits. purified B. subtilis ClpP, FRET-FV substrate cleavage, 20 min; also: potency is read from the fitted curve at half-maximal effect; % is scaled to controls: 0 for no effect and ±100 for the full control effect; nearly all actives have a fitted effect of over 70% in size
* = called active by the depositor; u = inconclusive; x = not tested or not shown; ! = not confirmed by another sample; [ ] = dose if it differs, or a comment. Unless noted, calls follow the shape of the dose curve; as a rule, active = well fitted curve in the direction sought with a large enough effect; inconclusive = small, poorly fitted or top-dose-only effect, or another doubt; inactive = no such curve, though single readings can be large; an effect the other way counts as inactive or inconclusive.

SMILES	N370S GC	ClpP mod	GRP78 ERSR act	a7 integrin act	CBFb RUNX1 block	Apoferritin bind	others
CCOc1ccccc1CNC(=O)c1cc2c(=O)n(Cc3cccnc3)ccc2nc1C	x	6.3µM*	-2%	x	x	-10%	ClpP validation=-2%
O=C(NCc1ccc2c(c1)OCO2)c1ccc2c(c1)N(Cc1c(F)cccc1Cl)C(=O)CS2	-2%	14µM*	-3%	-28%	-7%	5%
O=C(Nc1cccc(Cl)c1)c1nc[nH]c1C(=O)NCc1ccccc1	x	213%	0%	-18%	x	x	ClpP validation=u
Cc1oc(-c2ccccc2NC(=O)c2cccnc2)nc1CNC(=O)C1CCCCCN1C (stereo not drawn)	x	x	-2%	x	x	x
COc1cccc2c1cc1c(=O)n(CC(=O)N3CCC(C)CC3)nc(C)n12	3%	2.5µM*!	-4%	-16%	x	-11%	ClpP validation=4.9µM*
CCOC(=O)C1CCCCN1C(=O)c1oc2c(Cl)cc(C)cc2c1C (stereo not drawn)	-5%	53%	2%	9%	x	u	ClpP validation=-1%
COCCN1CCN(C(=O)c2cnn(-c3nccc(-c4cc5ccccc5o4)n3)c2C2CC2)CC1	x	x	-3%	x	x	x
CC[N+](C)(C)c1ccc(/C=C/c2ccc3ccccc3n2)cc1	x	-1%	-10%	x	x	x
CCC(C)Nc1c2c(nc3c(-c4ccccc4)c(C)nn13)CCC2 (stereo not drawn)	3%	28µM*	-4%	-11%	u	-9%
COCCCNC(=O)CC(NS(=O)(=O)c1ccc(C)cc1)c1ccco1 (stereo not drawn)	-15%	3.2µM*	0%	-13%	4%	-7%	ClpP validation=-7%
O=C(NCCc1ccccc1)c1ccc(Nc2nc3ccccc3n3nnnc23)cc1	x	294%	-4%	x	x	36%	ClpP validation=u
Nc1ncnc2oc(-c3ccco3)c(-c3ccco3)c12	4%	8.9µM*	-3%	-21%	x	-1%	ClpP validation=22µM*
CCOC(=O)c1c(C)[nH]c(C)c1C(=O)CSc1nc2ccccc2c(=O)n1-c1ccccc1C	1%	28µM*	-6%	16%	-8%	-17%
CCOc1ccc2nc(-c3ccccc3)[nH]c2c1	7%	7.1µM*	-10%	2%	6%	-10%	ClpP validation=6.9µM*
CNCC(=O)c1c[nH]c2ccccc12	x	0%	-3%	x	x	x
Cc1ccc(NC(=O)c2oc3ccccc3c2NC(=O)c2ccccc2C)cc1	x	58%	0%	x	x	-3%
CC1=C(C(=O)OCc2ccccc2)N2C(=O)[C@@H](NC(=O)OCc3ccccc3)[C@H]2SC1	x	-5%	-3%	x	x	x
COc1ccc(CN2CC[C@H]3C=CC[C@@H](C(=O)N4CCN(c5ccccc5)CC4)[C@H]3C2=O)cc1OC	x	1%	-3%	x	x	x
Cn1c(=O)c2c(nc(Cl)n2CC(=O)NC2(C#N)CCCCC2)n(C)c1=O	-15%	28µM*	-3%	23%	x	x
CCCn1c(=N)c(C(=O)NCc2cccnc2)cc2c(=O)n3ccccc3nc21	x	4%	-2%	x	x	229%
COc1ccc(S(=O)(=O)N(C)c2ccc(C(=O)N3CCOCC3)cc2)cc1	5%	2.2µM*	0%	-2%	9%	2%	ClpP validation=0%
COc1ccc(OC)c(/C=N/NC(=O)c2csc3ccccc23)c1	4%	32µM*	-4%	-5%	2%	105%
O=C(Cc1ccc(OCC2CCCCC2)cc1)NO	x	0%	1%	x	x	x
CC(C)=CCC/C(C)=C/CC/C(C)=C/CCC(=O)OC/C=C(\C)CCC=C(C)C	x	x	-6%	x	x	x
CCOC(=O)N1CCN(C(=S)Nc2ccc3nc(N4CCN(CC)CC4)cc(C)c3c2)CC1	3%	16µM*	-2%	-33%	0%	0%
SMILES	N370S GC	ClpP mod	GRP78 ERSR act	a7 integrin act	CBFb RUNX1 block	Apoferritin bind	others
O=C(NCc1nnc2n1CCN(Cc1cccc(Cl)c1)CC2)c1cccc(F)c1	x	x	-5%	x	x	x
Cc1ccc(NC(=O)CN2CCc3ccccc3C2)cc1S(=O)(=O)N(C)C	5%	x	-2%	5%	1%	-12%
CCCCCCCCN1[C@@H](CC(=O)OC)c2ccc(/C=C/C(=O)OC)cc2S1(=O)=O	x	-8%	-4%	x	x	x
CCc1ccc(CNC(=O)c2nn(-c3ccc(C)cc3)c(=O)c3c2c2ccccc2n3C)cc1	x	-4%	-1%	x	x	11%
COc1ccc2c(c1)CCc1c(C(=O)Nc3cc(C)n(Cc4ccc(Cl)cc4)n3)noc1-2	2%	60%	-1%	3%	2%	-4%	ClpP validation=-17%
COc1ccc(Cn2ccc3nc(C)c(C(=O)NCc4ccc(SC)cc4)cc3c2=O)cc1	x	184%	-3%	x	x	-1%	ClpP validation=24µM*
COc1cc2nc(N3CCCN(C)CC3)nc(NC3CCN(C)CC3)c2cc1OC	x	4%	x	x	x	x
CN(C)S(=O)(=O)Oc1ccccc1C(=O)Nc1cccc(C(F)(F)F)c1	5%	86%	-2%	7%	4%	-24%	ClpP validation=1%
COc1cc2ccccc2cc1C(=O)NCC(c1cccs1)N(C)C (stereo not drawn)	12%	3.2µM*	5%	-17%	-9%	-17%	ClpP validation=u
COc1c(C)cccc1C(=O)Nc1ccc(-c2nc3ccccc3s2)c(Cl)c1	x	7.9µM*	-2%	x	x	-3%	ClpP validation=-1%
Fc1ccc2[nH]c3c(N4CCc5ccccc5C4)ncnc3c2c1	0%	x	-9%	-70%	0%	-13%
CCN(Cc1ccccc1)C(=O)Cn1c(=O)n(Cc2ccccc2)c(=O)c2c1c1cc(OC)ccc1n2C	x	0.71µM*	-3%	x	x	11%	ClpP validation=27µM*
O=C(Nc1ccncc1)c1ccc(NS(=O)(=O)c2cccc(F)c2)cc1	u	32µM*	-3%	-2%	5%	3%
Cc1ncsc1CCC(=O)N1CCCC(c2nc(-c3ccncc3)ncc2-c2ccccc2)C1 (stereo not drawn)	x	x	-4%	x	x	x
N#Cc1nc(Cc2ccccc2)oc1NCc1cccnc1	6%	28µM*	3%	-16%	-4%	-9%
CCOc1ccc(-c2cn3c(n2)sc2cc(C(=O)NC4CCCc5ccccc54)ccc23)cc1 (stereo not drawn)	x	5µM*	-2%	x	x	8%	ClpP validation=u
O=C(c1cc2c(=O)n3ccccc3nc2s1)N1CCOCC1	5%	4.5µM*	1%	8%	3%	37%	ClpP validation=24µM*
O=C(O)c1ccc(-c2nnc(-c3ccc([N+](=O)[O-])cc3)o2)cc1	-16%	2%	-4%	u	x	1%
CCN1CCc2c(C#N)c(N3CCOCC3)nc(NCCO)c2C1	-1%	8.9µM*	-1%	9%	1%	88%
COC(=O)c1[nH]c2cc(OC)c(OC)cc2c1NC(=O)CN1CCN(Cc2ccccc2)CC1	-1%	x	x	x	-1%	-10%
